# Data taken from PubChem BioAssay (Tox21).
# Several values for one entry are separate records, joined by “and”; a condition that tells them apart may be missing. Identical values can stand only once. Results filed as inconclusive are left out. Entries that show only a call come without a potency. Where a structure was tested more than once in an assay, its records may differ in their call. Activity calls are given as the source filed them. Calls follow the shape of the dose curve; as a rule, active = well fitted curve in the direction sought with a large enough effect in the repeat runs; inconclusive = weak or mixed curves; inactive = no such curve, though single readings can be large; an effect the other way counts as inactive or inconclusive.
# Experiments:
# [1] = target: Cytochrome P450 1A2 (Homo sapiens) (UniProt P05177); assay: Cytochrome P450 Family 1 Subfamily A Member 2 (CYP1A2) small molecule antagonists: luciferase reporter qHTS assay (AID 1671199); settings: P450-Glo CYP1A2 enzyme, luciferin luminescence, 1 h; series mostly up to 115 µM; also: potency is read from the fitted curve at half-maximal effect
# Chain of Cytochrome P450 1A2 (Homo sapiens) (P05177 whole entry, looked up): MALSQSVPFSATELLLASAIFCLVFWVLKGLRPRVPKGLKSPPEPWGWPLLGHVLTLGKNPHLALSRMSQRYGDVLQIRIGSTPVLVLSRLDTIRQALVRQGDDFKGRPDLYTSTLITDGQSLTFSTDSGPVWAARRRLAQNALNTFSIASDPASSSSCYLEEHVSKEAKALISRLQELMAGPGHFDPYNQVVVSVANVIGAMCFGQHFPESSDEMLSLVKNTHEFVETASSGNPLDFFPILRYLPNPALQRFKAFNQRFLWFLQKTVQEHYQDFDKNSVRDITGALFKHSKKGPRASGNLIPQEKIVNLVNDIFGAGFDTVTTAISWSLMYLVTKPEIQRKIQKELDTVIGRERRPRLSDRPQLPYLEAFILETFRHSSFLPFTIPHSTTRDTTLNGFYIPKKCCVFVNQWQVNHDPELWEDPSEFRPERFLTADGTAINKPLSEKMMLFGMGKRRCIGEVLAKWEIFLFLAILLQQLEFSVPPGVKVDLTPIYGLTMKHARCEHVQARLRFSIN
# Procedure, shortened: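 Steps: enzyme-substrate mix dispensed; test compounds and furafylline control pinned in; 10 min room temperature; NADPH regeneration solution added, 1 h; reaction stopped with luciferin detection reagent; luminescence read after 20 min.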
# [2] = target: Voltage-gated inwardly rectifying potassium channel KCNH2 (Homo sapiens) (UniProt Q12809); assay: Human Ether-a-go-go-Related Gene (hERG) channel small molecule antagonists: fluorescence cell-based qHTS assay (AID 1671200); settings: hERG-U2OS cells, FluxOR thallium flux fluorescence; series mostly up to 76.8 µM;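 also: hERG-expressing U2OS cells given a thallium stimulus after FluxOR II dye loading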
# Chain of Voltage-gated inwardly rectifying potassium channel KCNH2 (Homo sapiens) (Q12809 whole entry, looked up): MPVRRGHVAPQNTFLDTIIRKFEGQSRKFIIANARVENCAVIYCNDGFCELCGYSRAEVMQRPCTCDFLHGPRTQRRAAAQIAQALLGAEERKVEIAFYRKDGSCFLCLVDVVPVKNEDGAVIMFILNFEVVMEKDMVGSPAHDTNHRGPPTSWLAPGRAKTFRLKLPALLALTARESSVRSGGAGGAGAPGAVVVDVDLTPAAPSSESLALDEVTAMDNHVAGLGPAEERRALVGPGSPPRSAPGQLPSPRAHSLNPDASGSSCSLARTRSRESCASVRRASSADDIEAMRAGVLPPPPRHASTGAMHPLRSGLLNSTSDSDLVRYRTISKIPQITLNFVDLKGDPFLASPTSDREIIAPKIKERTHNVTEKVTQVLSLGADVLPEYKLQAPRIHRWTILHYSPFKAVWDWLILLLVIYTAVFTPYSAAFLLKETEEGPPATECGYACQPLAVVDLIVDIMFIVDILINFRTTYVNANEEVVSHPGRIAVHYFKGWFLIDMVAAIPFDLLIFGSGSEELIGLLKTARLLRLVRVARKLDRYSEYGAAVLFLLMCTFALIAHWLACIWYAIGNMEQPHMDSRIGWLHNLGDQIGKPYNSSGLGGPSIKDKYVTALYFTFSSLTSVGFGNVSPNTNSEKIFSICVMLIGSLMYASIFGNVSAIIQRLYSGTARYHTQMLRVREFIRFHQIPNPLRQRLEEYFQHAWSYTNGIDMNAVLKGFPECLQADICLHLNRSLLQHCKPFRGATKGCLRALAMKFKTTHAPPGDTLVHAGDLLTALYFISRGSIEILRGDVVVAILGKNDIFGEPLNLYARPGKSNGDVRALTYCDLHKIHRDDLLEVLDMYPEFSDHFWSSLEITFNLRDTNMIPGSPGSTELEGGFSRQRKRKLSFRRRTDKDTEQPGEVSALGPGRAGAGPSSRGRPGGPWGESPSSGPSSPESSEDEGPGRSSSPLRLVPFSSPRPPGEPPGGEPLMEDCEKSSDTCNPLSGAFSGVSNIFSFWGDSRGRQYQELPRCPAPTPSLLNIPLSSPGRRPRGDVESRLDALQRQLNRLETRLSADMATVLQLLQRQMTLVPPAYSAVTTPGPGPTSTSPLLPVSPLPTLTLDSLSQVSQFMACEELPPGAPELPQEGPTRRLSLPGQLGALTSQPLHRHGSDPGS
# Procedure, shortened: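 Thallium served as the potassium surrogate; its influx into dye-loaded U2OS cells carrying the channel was measured by fluorescence over 2 min.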
# [3] = target: Cytochrome P450 3A4 (Homo sapiens) (UniProt P08684); assay: Cytochrome P450 Family 3 Subfamily A Member 4 (CYP3A4) small molecule antagonists: luciferase reporter qHTS assay (AID 1671201); settings: P450-Glo CYP3A4 enzyme, luciferin luminescence, 1 h; series mostly up to 115 µM; also: potency is read from the fitted curve at half-maximal effect
# Chain of Cytochrome P450 3A4 (Homo sapiens) (P08684 whole entry, looked up): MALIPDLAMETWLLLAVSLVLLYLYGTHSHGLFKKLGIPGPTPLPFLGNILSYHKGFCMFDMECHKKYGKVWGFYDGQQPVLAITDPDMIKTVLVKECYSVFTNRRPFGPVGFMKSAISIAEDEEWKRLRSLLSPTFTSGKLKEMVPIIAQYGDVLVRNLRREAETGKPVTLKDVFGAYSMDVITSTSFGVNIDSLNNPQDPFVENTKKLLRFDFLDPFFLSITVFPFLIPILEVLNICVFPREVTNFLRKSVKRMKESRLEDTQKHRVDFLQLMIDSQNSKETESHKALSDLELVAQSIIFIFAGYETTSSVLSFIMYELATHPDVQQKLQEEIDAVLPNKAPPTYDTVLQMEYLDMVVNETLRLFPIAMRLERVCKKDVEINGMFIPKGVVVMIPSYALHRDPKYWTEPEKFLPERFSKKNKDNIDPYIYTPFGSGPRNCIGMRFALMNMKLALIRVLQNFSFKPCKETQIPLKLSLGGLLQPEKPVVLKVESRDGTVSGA
# Procedure, shortened: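 Relative luminescence units after 20 min with luciferin detection reagent served as read-out. Beforehand, CYP3A4 turned over a proluciferin substrate for 1 h at room temperature with NADPH regeneration, following 10 min compound preincubation.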
# [4] = target: Cytochrome P450 2C9 (Homo sapiens) (UniProt P11712); assay: Cytochrome P450 Family 2 Subfamily C Member 9 (CYP2C9) small molecule antagonists: luciferase reporter qHTS assay (AID 1671198); settings: P450-Glo CYP2C9 enzyme assay, luciferin luminescence; series mostly up to 115 µM; also: potency is read from the fitted curve at half-maximal effect
# Chain of Cytochrome P450 2C9 (Homo sapiens) (P11712 whole entry, looked up): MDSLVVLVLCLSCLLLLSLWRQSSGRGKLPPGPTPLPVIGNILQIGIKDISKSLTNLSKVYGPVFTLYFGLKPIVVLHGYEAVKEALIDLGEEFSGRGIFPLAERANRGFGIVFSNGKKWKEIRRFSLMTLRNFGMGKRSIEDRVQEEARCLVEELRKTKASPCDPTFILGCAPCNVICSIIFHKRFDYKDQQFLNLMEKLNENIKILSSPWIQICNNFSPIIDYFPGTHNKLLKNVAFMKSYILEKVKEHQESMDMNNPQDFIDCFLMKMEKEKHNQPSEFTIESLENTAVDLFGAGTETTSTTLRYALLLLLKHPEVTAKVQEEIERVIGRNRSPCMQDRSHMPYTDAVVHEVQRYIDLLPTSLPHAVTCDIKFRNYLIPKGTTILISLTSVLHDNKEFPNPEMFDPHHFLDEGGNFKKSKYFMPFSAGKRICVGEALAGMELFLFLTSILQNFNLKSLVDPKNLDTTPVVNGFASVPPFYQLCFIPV
# Procedure, shortened: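 CYP2C9 activity was measured with a P450-Glo proluciferin substrate. Enzyme–substrate mix was held with compound for 10 min at room temperature, then NADPH regeneration solution was added for 1 h at 37C. Luciferin product was read as luminescence.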
# Also: nearly all actives have a fitted effect of over 50% in size.
structure (smiles),measurement,setting,value
c1ccc2ncccc2c1,Potency,[1],inactive and 35.6 µM (active)
same,Potency,[2],inactive
same,Potency,[3],inactive
CN(C)C,Potency,[4],inactive
same,Potency,[1],inactive
same,Potency,[2],inactive
same,Potency,[3],inactive
CC(=O)Oc1c(C)c(C)c2c(c1C)CC[C@@](C)(CCC[C@H](C)CCC[C@H](C)CCCC(C)C)O2,Potency,[4],inactive
same,Potency,[1],inactive
same,Potency,[2],inactive
same,Potency,[3],inactive
O=Cc1ccccc1C=O,Potency,[4],35.6 µM (active) and inactive
same,Potency,[1],63.3 µM (active) and inactive
same,Potency,[2],inactive
same,Potency,[3],inactive
[Na+],Potency,[4],inactive
same,Potency,[2],inactive
same,Potency,[3],inactive
ClC/C=C/CCl,Potency,[4],inactive
same,Potency,[1],inactive
same,Potency,[2],inactive
same,Potency,[3],inactive
CN1CCOCC1,Potency,[2],inactive
CC(C)(Oc1ccc(Cl)cc1)C(=O)O,Potency,[2],inactive
CC/C=C\C/C=C\C/C=C\CCCCCCCC(=O)O,Potency,[4],35.3 µM (active) and 39.9 µM (active)
same,Potency,[1],inactive
same,Potency,[2],inactive
same,Potency,[3],inactive and 39.9 µM (active)
C=CN1CCCC1=O,Potency,[4],inactive
same,Potency,[1],inactive
same,Potency,[2],inactive
same,Potency,[3],inactive
COc1ccc(C(=O)c2ccccc2O)c(O)c1,Potency,[2],inactive
NC[C@H](O)c1ccc(O)c(O)c1,Potency,[1],inactive
same,Potency,[2],inactive
same,Potency,[3],inactive
c1ccc2c(c1)ccc1cc3c(ccc4ccccc43)cc12,Potency,[4],inactive
same,Potency,[1],24.9 µM (active)
same,Potency,[2],inactive
same,Potency,[3],inactive
O=C(O)CCCCCCCCCCCC(=O)O,Potency,[2],inactive
same,Potency,[3],inactive
C1COCCN1,Potency,[4],inactive
same,Potency,[1],inactive
same,Potency,[2],inactive
same,Potency,[3],inactive
CCCCCC1C(=O)CCC1CC(=O)OC (stereo not drawn),Potency,[4],24.9 µM (active) and 31.7 µM (active)
same,Potency,[1],28 µM (active) and 28.3 µM (active)
same,Potency,[2],inactive
same,Potency,[3],inactive
CC/C(=C(/CC)c1ccc(O)cc1)c1ccc(O)cc1,Potency,[2],inactive
CCCCCCOCCOCCO,Potency,[2],inactive
Nc1ccc(N)c(Cl)c1,Potency,[4],8.92 µM (active) and 8.94 µM (active)
same,Potency,[1],39.8 µM (active) and 35.6 µM (active)
same,Potency,[2],inactive
same,Potency,[3],2.51 µM (active) and 5.64 µM (active)
C[C@]12CC[C@@H]3c4ccc(O)cc4CC[C@H]3[C@@H]1CC[C@@H]2O,Potency,[4],inactive
same,Potency,[3],inactive
